In PubChem BioAssay (NCI):
Compounds without any hit were thinned out: in the full panel of roughly 83,000, 20% have a hit.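 How to read the values: 0–100, growth inhibition (40 = 60% inhibited); 0, no net growth; -100 to 0, cell death (-40 = 40% of starting cells died; -100 = all dead).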 Unmarked numbers belong to inactive results. Activity calls are given as the source filed them. Rule for the calls: active = growth percent below 10; inactive = the rest.

System: NCI-H226 lung
Experiment: NCI-60 one-dose screen, 48 h (100 = growth as untreated, 0 = no growth, -100 = all killed)
Details: 10 µM

Row | Compound | growth
1 | Clc1ccc(Nc2ccnc(NCCCNc3ccnc4cc(Cl)ccc34)n2)cc1 | 93.7%
2 | Oc1[nH]c2cc(Cl)ccc2c1/C=c1/ccc2c(c1)N=C(c1cc(F)cc(F)c1)N=2 | 55.1%
3 | CSc1nn(-c2ccccc2)c2ncnc(Oc3ccccc3)c12 | 90.6%
4 | Cc1cc2c(C)c3cc(C)c(N)cc3nc2cc1N | 10.1%
5 | CCOC(=O)C1(CC(C)C)CCOC1=O (stereo not drawn) | 106%
6 | COc1ccc(Nc2cc(C)nc(NCCCNc3ccnc4cc(Cl)ccc34)n2)cc1 | 110%
7 | CCCCCCCCCCCCCCCC(=O)OC1[C@@H](OC(=O)CCCCCCCCCCCCCCC)[C@@H](C(=O)N[C@@H](CCCCN)C(=O)OC)O[C@H]1n1cnc2c(=O)[nH]c(NC(=O)C(C)C)nc21 (stereo partly drawn) | 102%
8 | COc1cc(Nc2ccnc(NCCNc3ccnc4cc(Cl)ccc34)n2)cc(OC)c1 | 55.5%
9 | Cc1cc(Nc2ccc(Cl)cc2)nc(NCCCNc2ccnc3cc(Cl)ccc23)n1 | 102%
10 | COc1cc2cc3c(nc2cc1OC)CCN3Cc1ccc(NC(=O)Nc2cc(C(F)(F)F)cc(C(F)(F)F)c2)cc1 | 92.6%
11 | CC(C)=CCc1cc(O)cc2c1OC(C=C(C)C)C1=C2C(=O)C2=C(NCCS2(=O)=O)C1=O (stereo not drawn) | -17.6% (active)
12 | CC(C)=CCc1cc(O)cc2c1OC(C=C(C)C)C1=C2C(=O)C2=C(C1=O)S(=O)(=O)CCN2 (stereo not drawn) | 59.8%
13 | COc1ccc(Nc2ccnc(NCCNc3ccnc4cc(Cl)ccc34)n2)cc1 | 49.7%
14 | Cc1cc(Cl)nc(N(CCCNc2ccnc3cc(Cl)ccc23)Cc2cccs2)n1 | 41.1%
15 | COc1cc(Cl)cc(-c2nn(-c3cccc(NC(=O)Nc4cc(C(F)(F)F)cc(C(F)(F)F)c4)c3)cc2-c2ccncc2)c1 | -5.97% (active)
16 | CN(C)CCNC(=O)c1cccn2c(=O)c3cc4ccccc4cc3nc12 | -16% (active)
17 | CC12O[C@H](C[C@@H](O)[C@H]1O)n1c3ccccc3c3c4c(c5c6ccccc6n2c5c31)C(=O)N(CCCN)C4=O | 27.4%
18 | CCCCCCCC(C)NCCO (stereo not drawn) | 97.4%
19 | Cc1cc(N(CCCNc2ccnc3cc(Cl)ccc23)Cc2ccc3c(c2)OCO3)nc(N2CCOCC2)n1 | 67.2%
20 | COc1cc(-c2nnc(-c3c(-c4ccc(F)cc4)nc4ccccn34)o2)cc(OC)c1OC | 53.7%

Row | Compound | growth
21 | COc1ccc2c(c1)/C(=C\c1c[nH]c3ccc(OC)cc13)C(=O)N2 | 72.7%
22 | NC(=O)CC1(c2ccccc2)CCCCC1 | 110%
23 | COc1ccc(-c2nc3sccn3c2-c2nc3c([nH]2)C(=O)c2ccccc2C3=O)cc1 | 95.1%
24 | Fc1ccc(-c2nnc(-c3c(-c4ccc(F)cc4)nc4ccccn34)o2)cc1 | 84.2%
25 | CCN1CCCC1CNC(=O)c1ncc(-c2ccc(C(F)(F)F)cc2)c(NC2CCCCCC2)n1 (stereo not drawn) | 86%
26 | Cc1ccc(Nc2cc(C)nc(NCCCNc3ccnc4cc(Cl)ccc34)n2)cc1 | 48.5%
27 | Cn1c([N+](=O)[O-])cnc1/C=C1\Oc2ccccc2C1=O | -7.33% (active)
28 | CC12O[C@H](C[C@@H](OC(=O)c3ccccc3)[C@H]1O)n1c3ccccc3c3c4c(c5c6ccccc6n2c5c31)C(=O)NC4=O | 32.3%
29 | COc1ccc(-c2nc3ncccn3c2-c2nnc(-c3ccc(F)cc3)o2)cc1 | 96.7%
30 | Nc1ccc2c(c1)C1(CCC2)NC(=O)NC1=O (stereo not drawn) | 92.1%
31 | COc1cc(OC)cc(-c2cncn2-c2ccc(-c3nc4cc(OC)cc(OC)c4s3)cc2)c1 | 67.7%
32 | Clc1ccc2c(NCCCNc3nccc(Nc4ccc(Br)cc4)n3)ccnc2c1 | 90.1%
33 | O=C(Nc1cccc(Br)c1)c1cc(=O)[nH]c2ccccc12 | 82.9%
34 | COc1cc(Nc2ccnc(NCCCNc3ccnc4cc(Cl)ccc34)n2)cc(OC)c1 | 87.6%
35 | CN1CCC(CNc2cc(C3(C(=O)Nc4cc(C(=O)Nc5ccc(Cl)c(C(F)(F)F)c5)ccc4F)CC3)ncn2)CC1 | 72.5%
36 | N#Cc1c(C#N)c(SSc2c(C#N)c(C#N)c(N)n2-c2ccccc2)n(-c2ccccc2)c1N | 101%
37 | Clc1ccc(Nc2ccnc(NCCNc3ccnc4cc(Cl)ccc34)n2)cc1 | 63.3%
38 | Cc1cc(N(CCCNc2ccnc3cc(Cl)ccc23)Cc2ccc3c(c2)OCO3)nc(N2CCCCC2)n1 | 38.1%
39 | CCCCN(CCCC)c1cc(C(=O)CCCCCN)c2ccccc2n1 | 93%

System: NCI-H322M lung
Experiment: as above
Details: 10 µM

Row | Compound | growth
40 | Clc1ccc(Nc2ccnc(NCCCNc3ccnc4cc(Cl)ccc34)n2)cc1 | -16.7% (active)
41 | Oc1[nH]c2cc(Cl)ccc2c1/C=c1/ccc2c(c1)N=C(c1cc(F)cc(F)c1)N=2 | 49.1%
42 | CSc1nn(-c2ccccc2)c2ncnc(Oc3ccccc3)c12 | 88.6%
43 | Cc1cc2c(C)c3cc(C)c(N)cc3nc2cc1N | -12.5% (active)
44 | CCOC(=O)C1(CC(C)C)CCOC1=O (stereo not drawn) | 104%
45 | COc1ccc(Nc2cc(C)nc(NCCCNc3ccnc4cc(Cl)ccc34)n2)cc1 | -3.79% (active)
46 | CCCCCCCCCCCCCCCC(=O)OC1[C@@H](OC(=O)CCCCCCCCCCCCCCC)[C@@H](C(=O)N[C@@H](CCCCN)C(=O)OC)O[C@H]1n1cnc2c(=O)[nH]c(NC(=O)C(C)C)nc21 (stereo partly drawn) | 89.6%
47 | COc1cc(Nc2ccnc(NCCNc3ccnc4cc(Cl)ccc34)n2)cc(OC)c1 | 46.5%
48 | Cc1cc(Nc2ccc(Cl)cc2)nc(NCCCNc2ccnc3cc(Cl)ccc23)n1 | -0.971% (active)
49 | COc1cc2cc3c(nc2cc1OC)CCN3Cc1ccc(NC(=O)Nc2cc(C(F)(F)F)cc(C(F)(F)F)c2)cc1 | 72.5%
50 | CC(C)=CCc1cc(O)cc2c1OC(C=C(C)C)C1=C2C(=O)C2=C(NCCS2(=O)=O)C1=O (stereo not drawn) | -17.5% (active)
51 | CC(C)=CCc1cc(O)cc2c1OC(C=C(C)C)C1=C2C(=O)C2=C(C1=O)S(=O)(=O)CCN2 (stereo not drawn) | 5.2% (active)
52 | COc1ccc(Nc2ccnc(NCCNc3ccnc4cc(Cl)ccc34)n2)cc1 | 64.7%
53 | Cc1cc(Cl)nc(N(CCCNc2ccnc3cc(Cl)ccc23)Cc2cccs2)n1 | 29.7%
54 | COc1cc(Cl)cc(-c2nn(-c3cccc(NC(=O)Nc4cc(C(F)(F)F)cc(C(F)(F)F)c4)c3)cc2-c2ccncc2)c1 | 11%
55 | CN(C)CCNC(=O)c1cccn2c(=O)c3cc4ccccc4cc3nc12 | 3.8% (active)
56 | CC12O[C@H](C[C@@H](O)[C@H]1O)n1c3ccccc3c3c4c(c5c6ccccc6n2c5c31)C(=O)N(CCCN)C4=O | 56.3%
57 | CCCCCCCC(C)NCCO (stereo not drawn) | 88.9%
58 | Cc1cc(N(CCCNc2ccnc3cc(Cl)ccc23)Cc2ccc3c(c2)OCO3)nc(N2CCOCC2)n1 | 37.5%
59 | COc1cc(-c2nnc(-c3c(-c4ccc(F)cc4)nc4ccccn34)o2)cc(OC)c1OC | 91.8%

Row | Compound | growth
60 | COc1ccc2c(c1)/C(=C\c1c[nH]c3ccc(OC)cc13)C(=O)N2 | 54.7%
61 | NC(=O)CC1(c2ccccc2)CCCCC1 | 90.9%
62 | COc1ccc(-c2nc3sccn3c2-c2nc3c([nH]2)C(=O)c2ccccc2C3=O)cc1 | 108%
63 | Fc1ccc(-c2nnc(-c3c(-c4ccc(F)cc4)nc4ccccn34)o2)cc1 | 105%
64 | CCN1CCCC1CNC(=O)c1ncc(-c2ccc(C(F)(F)F)cc2)c(NC2CCCCCC2)n1 (stereo not drawn) | 84.7%
65 | Cc1ccc(Nc2cc(C)nc(NCCCNc3ccnc4cc(Cl)ccc34)n2)cc1 | -31.8% (active)
66 | Cn1c([N+](=O)[O-])cnc1/C=C1\Oc2ccccc2C1=O | 18.6%
67 | CC12O[C@H](C[C@@H](OC(=O)c3ccccc3)[C@H]1O)n1c3ccccc3c3c4c(c5c6ccccc6n2c5c31)C(=O)NC4=O | 83.1%
68 | COc1ccc(-c2nc3ncccn3c2-c2nnc(-c3ccc(F)cc3)o2)cc1 | 101%
69 | Nc1ccc2c(c1)C1(CCC2)NC(=O)NC1=O (stereo not drawn) | 103%
70 | COc1cc(OC)cc(-c2cncn2-c2ccc(-c3nc4cc(OC)cc(OC)c4s3)cc2)c1 | 82.8%
71 | Clc1ccc2c(NCCCNc3nccc(Nc4ccc(Br)cc4)n3)ccnc2c1 | -19.9% (active)
72 | O=C(Nc1cccc(Br)c1)c1cc(=O)[nH]c2ccccc12 | 94.2%
73 | COc1cc(Nc2ccnc(NCCCNc3ccnc4cc(Cl)ccc34)n2)cc(OC)c1 | 15.2%
74 | CN1CCC(CNc2cc(C3(C(=O)Nc4cc(C(=O)Nc5ccc(Cl)c(C(F)(F)F)c5)ccc4F)CC3)ncn2)CC1 | 39.4%
75 | N#Cc1c(C#N)c(SSc2c(C#N)c(C#N)c(N)n2-c2ccccc2)n(-c2ccccc2)c1N | 108%
76 | Clc1ccc(Nc2ccnc(NCCNc3ccnc4cc(Cl)ccc34)n2)cc1 | 20.1%
77 | Cc1cc(N(CCCNc2ccnc3cc(Cl)ccc23)Cc2ccc3c(c2)OCO3)nc(N2CCCCC2)n1 | -5.02% (active)
78 | CCCCN(CCCC)c1cc(C(=O)CCCCCN)c2ccccc2n1 | -30.8% (active)
